In PubChem BioAssay (EPA / NIEHS):
Several values for one entry are separate records, joined by “and”; a condition that tells them apart may be missing. Identical values can stand only once. Inconclusive results are not listed. A structure can be active in one record and inactive in another. Activity calls are given as the source filed them. Rule for the calls: active = hit-call score of the fitted dose curve at least 0.9, where 1 is the maximum; inconclusive = response in the unintended direction; inactive = score below 0.9.

Columns and labels:
[1] = tested on: zebrafish Estrogen Receptor (ER2b), gene 317733; test: ATG_zfER2b_XSP2: Attagene TRANS-FACTORIAL Multi-Species (XSP2) HepG2 Assay for zebrafish Estrogen Receptor (ER2b) (AID 2283823);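 note: fitted upward as reporter gain over DMSO so potency reflects activation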
In short: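 In this multiplexed trans-activation format, HepG2 cells expressing exogenous NR-Gal4 fusions drive GAL4-UAS reporters. Exposure lasts 24 h, and reporter mRNA induction is read by RT-PCR with capillary electrophoresis detection.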

[2] = tested on: frog Androgen Receptor (AR), gene 399456; test: ATG_frAR_XSP2: Attagene TRANS-FACTORIAL Multi-Species (XSP2) HepG2 Assay for frog Androgen Receptor (AR) (AID 2283824);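 note: actives raise reporter signal above DMSO so AC50 reflects agonist-like induction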
In short: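 HepG2 cells transiently transfected with GAL4-UAS reporter units and frog (Xenopus laevis) AR-Gal4 chimera; reporter mRNA measured 24 h after dosing by RT-PCR and capillary electrophoresis. Gain of signal fitted relative to DMSO baseline.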

[3] = ATG_M_32_XSP2: Attagene TRANS-FACTORIAL Multi-Species (XSP2) HepG2 Assay for M19 Transcription Factor (Internal Marker) (AID 2283826)
In short: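 Total RNA is taken from compound-treated HepG2 cells after 24 h and reverse-transcribed; reporter cDNA is PCR-amplified, end-labelled with 6-FAM, digested with HpaI for 2h at 37 C and sized by capillary electrophoresis. Activity is fitted in the positive direction against DMSO.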

[4] = target: Estrogen receptor (Homo sapiens) (UniProt P03372); test: ATG_hERa_XSP2: Attagene TRANS-FACTORIAL Multi-Species (XSP2) HepG2 Assay for human Estrogen Receptor (ERa) (AID 2283827)
In short: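 HepG2 cells transiently transfected with multiplexed GAL4-UAS reporters driven by chimeric receptor-Gal4 proteins, dosed 24 h with 3 nM 6-alpha-fluorotestosterone and 1.5 nM norgestrel present. Reporter mRNA by RT-PCR and capillary electrophoresis; gain-of-signal fit versus DMSO.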

[5] = tested on: frog Estrogen Receptor (ER2), gene 100174814; test: ATG_frER2_XSP2: Attagene TRANS-FACTORIAL Multi-Species (XSP2) HepG2 Assay for frog Estrogen Receptor (ER2) (AID 2283828)
In short: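 Human liver HepG2, transient MRTU transfection (TRANS format, exogenous NR–Gal4). 24 h cpd exposure. Total RNA → RT → PCR → FAM label → HpaI cut → CE. Positive direction vs DMSO.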

[6] = target: mouse Peroxisome Proliferator-activated Receptor gamma (PPARg), Pparg (gene 19016) (UniProt P37238); test: ATG_mPPARg_XSP2: Attagene TRANS-FACTORIAL Multi-Species (XSP2) HepG2 Assay for mouse Peroxisome Proliferator-activated Receptor gamma (PPARg) (AID 2283830);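 note: hits are gains in reporter mRNA above DMSO so AC50 marks activation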
In short: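 HepG2 cells transiently transfected with GAL4-UAS reporter units for chimeric NR-Gal4 proteins including mouse PPARg, exposed 24 h; medium contained 3 nM 6-alpha-fluorotestosterone and 1.5 nM norgestrel. Reporter mRNA quantified by RT-PCR, HpaI digestion and capillary electrophoresis, vs DMSO.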

[7] = target: Nuclear receptor subfamily 1 group I member 2 (Mus musculus) (UniProt O54915); test: ATG_mPXR_XSP2: Attagene TRANS-FACTORIAL Multi-Species (XSP1) HepG2 Assay for mouse Pregnane X Receptor (PXR) (AID 2283831)
In short: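 Human liver HepG2 cells expressing exogenous receptor-GAL4 chimeras were exposed to test chemicals for 24 h. Induction of reporter mRNA was scored as gain of fluorescence signal over DMSO controls.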

[8] = target: zebrafish Thyroid Hormone Receptor alpha (TRa), thraa (gene 30670) (UniProt Q98867); test: ATG_zfTRa_XSP2: Attagene TRANS-FACTORIAL Multi-Species (XSP1) HepG2 Assay for zebrafish Thyroid Hormone Receptor alpha (TRa) (AID 2283832);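 note: actives raise zebrafish TRa-Gal4 reporter transcript above DMSO baseline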
In short: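 Chimeric receptor-Gal4 activity was assessed in transfected human liver HepG2 cells 24 h after dosing, using reporter transcript levels detected by RT-PCR and capillary electrophoresis. DMSO served as baseline.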

[9] = tested on: zebrafish Peroxisome Proliferator-activated Receptor gamma (PPARg), gene 557037; test: ATG_zfPPARg_XSP2: Attagene TRANS-FACTORIAL Multi-Species (XSP2) HepG2 Assay for zebrafish Peroxisome Proliferator-activated Receptor gamma (PPARg) (AID 2283833);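 note: actives increase reporter signal over DMSO so AC50 reflects activation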
In short: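 Cell-based transactivation of a chimeric zebrafish PPARg-GAL4 receptor was assessed in transiently transfected HepG2 cells after 24 h of treatment. Reporter mRNA induction, detected fluorescently after RT-PCR, was analysed in the positive direction against DMSO.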

[10] = tested on: zebrafish Androgen Receptor (AR), gene 100005148; test: ATG_zfAR_XSP2: Attagene TRANS-FACTORIAL Multi-Species (XSP2) HepG2 Assay for zebrafish Androgen Receptor (AR) (AID 2283825);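 note: hits raise reporter mRNA above DMSO so AC50 reflects agonist-type gain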
In short: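 Zebrafish AR–GAL4 chimera transiently expressed with GAL4-UAS reporter in HepG2 cells, co-stimulated with 3 nM 6-alpha-fluorotestosterone and 1.5 nM norgestrel; 24 h dosing, reporter mRNA read by RT-PCR/capillary electrophoresis versus DMSO.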

Measured: AC50

Sequence of Nuclear receptor subfamily 1 group I member 2 (Mus musculus) (O54915 whole entry, looked up, the tested form may be a part): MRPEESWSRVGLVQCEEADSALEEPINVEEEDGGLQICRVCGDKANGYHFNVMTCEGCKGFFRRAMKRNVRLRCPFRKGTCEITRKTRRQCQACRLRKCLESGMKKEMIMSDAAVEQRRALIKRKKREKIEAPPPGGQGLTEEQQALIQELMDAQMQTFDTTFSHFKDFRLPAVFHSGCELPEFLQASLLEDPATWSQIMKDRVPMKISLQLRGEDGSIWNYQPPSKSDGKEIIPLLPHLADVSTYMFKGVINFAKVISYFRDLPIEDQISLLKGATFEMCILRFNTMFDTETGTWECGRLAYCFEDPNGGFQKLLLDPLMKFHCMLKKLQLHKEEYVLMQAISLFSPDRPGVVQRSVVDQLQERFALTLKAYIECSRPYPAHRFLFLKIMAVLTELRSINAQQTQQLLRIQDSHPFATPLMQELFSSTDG
Sequence of mouse Peroxisome Proliferator-activated Receptor gamma (PPARg), Pparg (gene 19016) (P37238 whole entry, looked up, the tested form may be a part): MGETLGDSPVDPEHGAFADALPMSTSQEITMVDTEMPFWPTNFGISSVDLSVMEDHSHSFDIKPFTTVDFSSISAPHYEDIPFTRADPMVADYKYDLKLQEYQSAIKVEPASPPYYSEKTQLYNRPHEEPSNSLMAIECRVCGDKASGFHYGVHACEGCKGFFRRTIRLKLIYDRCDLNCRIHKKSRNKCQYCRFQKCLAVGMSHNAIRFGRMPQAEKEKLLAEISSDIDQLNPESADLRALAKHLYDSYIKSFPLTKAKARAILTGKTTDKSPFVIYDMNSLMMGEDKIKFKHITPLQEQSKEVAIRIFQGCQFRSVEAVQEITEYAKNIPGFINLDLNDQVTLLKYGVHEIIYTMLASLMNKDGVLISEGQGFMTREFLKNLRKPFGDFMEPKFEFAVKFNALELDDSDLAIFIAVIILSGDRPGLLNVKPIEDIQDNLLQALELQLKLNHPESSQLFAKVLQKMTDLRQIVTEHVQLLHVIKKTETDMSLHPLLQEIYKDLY
Sequence of zebrafish Thyroid Hormone Receptor alpha (TRa), thraa (gene 30670) (Q98867 whole entry, looked up, the tested form may be a part): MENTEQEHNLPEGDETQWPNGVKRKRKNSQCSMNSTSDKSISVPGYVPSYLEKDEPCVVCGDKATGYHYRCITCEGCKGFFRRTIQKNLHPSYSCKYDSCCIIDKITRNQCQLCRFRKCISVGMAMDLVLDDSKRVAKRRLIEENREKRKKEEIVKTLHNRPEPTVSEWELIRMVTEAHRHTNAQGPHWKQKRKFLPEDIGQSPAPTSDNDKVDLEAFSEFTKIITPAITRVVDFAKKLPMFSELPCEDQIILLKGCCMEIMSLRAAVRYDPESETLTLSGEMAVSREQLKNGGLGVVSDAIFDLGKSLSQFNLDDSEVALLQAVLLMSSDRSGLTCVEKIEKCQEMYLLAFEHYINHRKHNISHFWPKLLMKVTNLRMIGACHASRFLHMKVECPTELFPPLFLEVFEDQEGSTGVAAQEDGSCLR
Sequence of Estrogen receptor (Homo sapiens) (P03372 whole entry, looked up, the tested form may be a part): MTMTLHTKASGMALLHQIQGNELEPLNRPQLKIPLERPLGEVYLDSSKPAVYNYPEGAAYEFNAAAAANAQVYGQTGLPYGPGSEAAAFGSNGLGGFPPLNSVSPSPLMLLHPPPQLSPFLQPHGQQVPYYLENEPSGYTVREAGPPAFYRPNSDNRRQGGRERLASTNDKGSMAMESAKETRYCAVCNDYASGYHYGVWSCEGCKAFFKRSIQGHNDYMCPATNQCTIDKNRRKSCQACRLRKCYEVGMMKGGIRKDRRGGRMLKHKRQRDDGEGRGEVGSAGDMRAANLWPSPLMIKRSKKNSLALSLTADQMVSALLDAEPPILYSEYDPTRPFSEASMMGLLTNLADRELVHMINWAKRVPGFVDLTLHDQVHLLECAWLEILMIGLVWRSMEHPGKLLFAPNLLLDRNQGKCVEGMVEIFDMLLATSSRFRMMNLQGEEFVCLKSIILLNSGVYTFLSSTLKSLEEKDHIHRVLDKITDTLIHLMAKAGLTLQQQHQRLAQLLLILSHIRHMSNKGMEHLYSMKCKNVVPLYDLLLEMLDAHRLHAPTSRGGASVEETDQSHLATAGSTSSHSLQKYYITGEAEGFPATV

CC(C)(C)c1cc(O)ccc1O
inactive: [2] | [3] | [7] | [9]
active: [1] 55.2 µM | [4] 33.1 µM | [5] 46.8 µM | [6] 70.6 µM | [8] 54.9 µM

COP(=O)(OC)O/C(=C\Cl)c1cc(Cl)c(Cl)cc1Cl
inactive: [3] | [5] | [8]
active: [1] 45.5 µM | [4] 9.68 µM | [6] 14.8 µM | [9] 47.3 µM

Clc1ccc(C2(Cn3cncn3)CC(Br)CO2)c(Cl)c1 (centres undefined)
inactive: [3] | [5] | [6] | [8] | [9]
active: [1] 51.4 µM and 29.2 µM | [4] 4.43 µM and 6.56 µM | [5] 28.8 µM | [6] 62.7 µM | [7] 3.32 µM and 1.59 µM

CC12CC1(C)C(=O)N(c1cc(Cl)cc(Cl)c1)C2=O (centres undefined)
active: [1] 29.8 µM | [5] 100 µM | [7] 8.41 µM and 6.41 µM
inactive: [1] | [3] | [5] | [6] | [8] | [9]

CC(C)(C)CC(C)(C)c1ccc(O)cc1
inactive: [7]
active: [1] 5.17 µM | [5] 4.83 µM

CC(=O)C=C(C)C
active: [5] 183 µM
not listed: [2]
inactive: all other assays above

Oc1ccc(-c2ccccc2)cc1
active: [1] 5.61 µM and 3.05 µM | [5] 1.75 µM and 690 nM | [6] 100 µM
inactive: [3] | [6] | [7] | [8] | [9]

Oc1c(I)cc(I)cc1I
active: [1] 57.4 µM | [4] 3.11 µM | [6] 18 µM and 14.1 µM | [7] 56.6 µM | [8] 100 µM | [9] 26.1 µM and 23.3 µM
inactive: [1] | [3] | [7] | [8]

C[C@]12CCC(=O)C[C@@H]1CC[C@@H]1[C@@H]2CC[C@]2(C)[C@@H](O)CC[C@@H]12
active: [2] 0.0457 µM
not listed: [4] | [5] | [7]
inactive: all other assays above

C[C@]12CC[C@H](O)CC1=CC[C@@H]1[C@@H]2CC[C@]2(C)C(=O)CC[C@@H]12
inactive: [3] | [6] | [8] | [9]
active: [1] 2.89 µM and 1.73 µM | [5] 3.43 µM and 2.23 µM | [7] 6.42 µM and 5.9 µM

CC1(C)CCC(Cc2ccc(Cl)cc2)C1(O)Cn1cncn1 (centres undefined)
inactive: [3] | [4] | [8] | [9]
active: [1] 27.5 µM | [5] 26 µM | [6] 70.1 µM | [7] 2.82 µM

C[C@H]1CCCC(=O)CCC/C=C/c2cc(O)cc(O)c2C(=O)O1
active: [1] 27.1 nM and 8.37 nM | [4] 3.41 nM and 1.59 nM | [5] 0.00566 µM
inactive: [5] | [6] | [8] | [9]

O=S(=O)(c1ccc(Cl)cc1)c1ccc(Cl)cc1
active: [1] 100 µM and 27.1 µM | [4] 4.86 µM and 27.8 µM | [5] 28 µM | [6] 16.3 µM and 26.8 µM | [7] 4.34 µM and 2.83 µM
inactive: [5] | [8] | [9]

O=C1C2(Cl)C3(Cl)C4(Cl)C(Cl)(Cl)C5(Cl)C3(Cl)C1(Cl)C5(Cl)C24Cl (centres undefined)
active: [1] 4.05 µM
inactive: [3] | [5] | [6] | [8] | [9]

CC(C)C1CCC(Cc2ccc(Cl)cc2)C1(O)Cn1cncn1 (centres undefined)
inactive: [3] | [4] | [5] | [6] | [8] | [9]
active: [1] 14.6 µM and 2.83 µM | [4] 7.95 µM | [5] 14.3 µM | [6] 10.2 µM | [7] 715 nM and 257 nM
